The values below come from paper PMC8384837, “Expanding the binding specificity for RNA recognition by a PUF domain”.

Positions count from the first letter of the chain named.

Common to all, as to experiment: yeast three-hybrid, YBZ-1, SC-Leu-His + 0.5 mM 3-AT, 4 days
Common to all, as to conditions: tags: N-Gal4 AD-HA kept; label: inside an RPR1-promoter hybrid RNA with tandem MS2 sites; ssRNA

In experiment [1] the target is T1, PUM1 PUF domain R6-VWA (Homo sapiens, UniProt Q14671 828-1176, N1043V;Y1044W;Q1047A).
T1 sequence: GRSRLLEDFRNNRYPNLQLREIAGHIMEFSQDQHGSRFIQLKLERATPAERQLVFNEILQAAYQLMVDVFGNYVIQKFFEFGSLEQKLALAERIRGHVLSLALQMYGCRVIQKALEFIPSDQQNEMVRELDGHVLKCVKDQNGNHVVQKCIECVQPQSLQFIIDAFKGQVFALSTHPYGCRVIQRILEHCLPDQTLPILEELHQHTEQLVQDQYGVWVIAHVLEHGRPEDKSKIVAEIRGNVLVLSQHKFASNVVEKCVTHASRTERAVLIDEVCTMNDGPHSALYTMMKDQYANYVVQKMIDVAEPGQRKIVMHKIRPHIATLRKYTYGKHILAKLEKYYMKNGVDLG
The gist of the method: (§1)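 A centromeric plasmid in strain YBZ-1 co-expressed Pumilio-1 PUF domain libraries, randomized at the three base-contacting residues of each repeat, with matching RNA elements; the strain carries a LexA–MS2 coat fusion and a HIS3 reporter. After four days on SC-Leu (input) or SC-Leu-His + 0.5 mM 3-AT (selection), the repeat regions were PCR-amplified and Illumina-sequenced. The interaction score is the log change in variant frequency from input to selection, using log2 and a pseudocount of 1 where absent.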

Experiment [2] has as its target PUM1 PUF domain R4-GNR (Homo sapiens, UniProt Q14671 828-1176, N971G;H972N;Q975R). The gist of the method: as §1
Experiment [3] deals with PUM1 PUF domain R3-LSV (Homo sapiens, UniProt Q14671 828-1176, C935L;R936S;Q939V). The procedure, abridged: as §1
In experiment [4] the target is PUM1 PUF domain R3-MRS (Homo sapiens, UniProt Q14671 828-1176, C935M;Q939S). The procedure, abridged: as §1
Experiment [5] deals with PUM1 PUF domain R5-RGG (Homo sapiens, UniProt Q14671 828-1176, C1007R;R1008G;Q1011G). The gist of the method:
as §1

The target in experiment [6] is PUM1 PUF domain R5-LWA (Homo sapiens, UniProt Q14671 828-1176, C1007L;R1008W;Q1011A). The gist of the method:
as §1

Experiment [7] has as its target PUM1 PUF domain R5-RRP (Homo sapiens, UniProt Q14671 828-1176, C1007R;Q1011P). The procedure, abridged: as §1
For experiment [8], the target named is PUM1 PUF domain R5-SVG (Homo sapiens, UniProt Q14671 828-1176, C1007S;R1008V;Q1011G). The procedure, abridged: as §1
Experiment [9] has as its target PUM1 PUF domain R1-RWS (Homo sapiens, UniProt Q14671 828-1176, S863R;R864W;Q867S). The procedure, abridged: as §1
For experiment [10], the target named is PUM1 PUF domain R1-RGT (Homo sapiens, UniProt Q14671 828-1176, S863R;R864G;Q867T). The gist of the method:
as §1

For experiment [11], the target named is PUM1 PUF domain R3-LWN (Homo sapiens, UniProt Q14671 828-1176, C935L;R936W;Q939N). The gist of the method:
as §1

In experiment [12] the target is PUM1 PUF domain R3-RPG (Homo sapiens, UniProt Q14671 828-1176, C935R;R936P;Q939G). The procedure, abridged: as §1
Experiment [13] deals with PUM1 PUF domain R8-AWK (Homo sapiens, UniProt Q14671 828-1176, N1122A;Y1123W;Q1126K). The procedure, abridged:
as §1

Experiment [14] addresses T2, PUM1 PUF domain R6-GYQ (Homo sapiens, UniProt Q14671 828-1176, N1043G).
T2 sequence: T1 sequence with V216G, W217Y, A220Q
The procedure, abridged:
as §1

Experiment [15] has as its target PUM1 PUF domain R4-PWN (Homo sapiens, UniProt Q14671 828-1176, N971P;H972W;Q975N). The procedure, abridged:
as §1

For experiment [16], the target named is PUM1 PUF domain R4-DFT (Homo sapiens, UniProt Q14671 828-1176, N971D;H972F;Q975T). The gist of the method: as §1
The target of experiment [17] is PUM1 PUF domain R1-MGR (Homo sapiens, UniProt Q14671 828-1176, S863M;R864G;Q867R). The gist of the method:
as §1

The target in experiment [18] is PUM1 PUF domain R1-YWR (Homo sapiens, UniProt Q14671 828-1176, S863Y;R864W;Q867R). The gist of the method:
as §1

For experiment [19], the target named is PUM1 PUF domain R7-RGY (Homo sapiens, UniProt Q14671 828-1176, S1079R;N1080G;E1083Y). The gist of the method:
as §1

Experiment [20] addresses PUM1 PUF domain R7-RQL (Homo sapiens, UniProt Q14671 828-1176, S1079R;N1080Q;E1083L). The gist of the method:
as §1

PUM1 PUF domain R5-RRP, sequence (Q14671 828-1176 C1007R/Q1011P): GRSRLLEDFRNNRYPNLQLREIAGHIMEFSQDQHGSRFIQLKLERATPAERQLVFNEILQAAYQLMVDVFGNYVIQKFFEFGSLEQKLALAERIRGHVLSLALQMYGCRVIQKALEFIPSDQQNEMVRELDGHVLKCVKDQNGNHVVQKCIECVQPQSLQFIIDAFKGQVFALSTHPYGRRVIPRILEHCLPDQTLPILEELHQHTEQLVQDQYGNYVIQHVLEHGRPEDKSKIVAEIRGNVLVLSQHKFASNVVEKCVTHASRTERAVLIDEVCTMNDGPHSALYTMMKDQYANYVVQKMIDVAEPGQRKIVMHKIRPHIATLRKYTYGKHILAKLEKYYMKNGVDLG
PUM1 PUF domain R5-LWA, sequence (Q14671 828-1176 C1007L/R1008W/Q1011A): as the sequence (Q14671 828-1176 C1007R/Q1011P) above, with R180L, R181W, P184A counted along it
PUM1 PUF domain R1-RGT, sequence (Q14671 828-1176 S863R/R864G/Q867T): as the sequence (Q14671 828-1176 C1007R/Q1011P) above, with S36R, R37G, Q40T, R180C, P184Q counted along it
PUM1 PUF domain R1-RWS, sequence (Q14671 828-1176 S863R/R864W/Q867S): as the sequence (Q14671 828-1176 C1007R/Q1011P) above, with S36R, R37W, Q40S, R180C, P184Q counted along it

Regarding “GGCUAGAACUAGUGGAUCCCCCGGCGCCCGGCGGCUCGAGCCCGGGUAAGUGAAAAUAGUCUGCAUGCCGCCGGGCGCCAUGCCUGCAGGUCGACUCUAGAAAACAUG”, in experiment [1], the binding signal was 6 log2 enrichment (interaction score).

With “GGCUAGAACUAGUGGAUCCCCCGGCGCCCGGCGGCUCGAGCCCGGGUAAGUGUACAUAGUCUGCAUGCCGCCGGGCGCCAUGCCUGCAGGUCGACUCUAGAAAACAUG”, the binding signal in experiment [2] was 1.04 log2 enrichment (interaction score).

For “GGCUAGAACUAGUGGAUCCCCCGGCGCCCGGCGGCUCGAGCCCGGGUAAGUGUAAGUAGUCUGCAUGCCGCCGGGCGCCAUGCCUGCAGGUCGACUCUAGAAAACAUG”, the figures for the binding signal in experiment [3] and in [4] were 3.37 log2 enrichment (interaction score) and 4.95 log2 enrichment (interaction score), respectively.

With “GGCUAGAACUAGUGGAUCCCCCGGCGCCCGGCGGCUCGAGCCCGGGUAAGUGUUAAUAGUCUGCAUGCCGCCGGGCGCCAUGCCUGCAGGUCGACUCUAGAAAACAUG”, the binding signal in [5] is 2.55 log2 enrichment (interaction score); in experiment [6], 3.28 log2 enrichment (interaction score); in experiment [7], 4.7 log2 enrichment (interaction score).

As to “GGCUAGAACUAGUGGAUCCCCCGGCGCCCGGCGGCUCGAGCCCGGGUAAGUGUGAAUAGUCUGCAUGCCGCCGGGCGCCAUGCCUGCAGGUCGACUCUAGAAAACAUG”, the binding signal in experiment [8] was 2.82 log2 enrichment (interaction score); in experiment [6], 1.01 log2 enrichment (interaction score); in [7], 1.27 log2 enrichment (interaction score).

With “GGCUAGAACUAGUGGAUCCCCCGGCGCCCGGCGGCUCGAGCCCGGGUAAGUGUAAAUGGUCUGCAUGCCGCCGGGCGCCAUGCCUGCAGGUCGACUCUAGAAAACAUG”, the binding signal in [9] was 1.65 log2 enrichment (interaction score); in [10], 1.3 log2 enrichment (interaction score).

“GGCUAGAACUAGUGGAUCCCCCGGCGCCCGGCGGCUCGAGCCCGGGUAAGUGUAAUUAGUCUGCAUGCCGCCGGGCGCCAUGCCUGCAGGUCGACUCUAGAAAACAUG”: the binding signal in [3] was 2.26 log2 enrichment (interaction score); in [11], 4 log2 enrichment (interaction score); in experiment [4], 2.96 log2 enrichment (interaction score); in [12], 4.38 log2 enrichment (interaction score).

Take “GGCUAGAACUAGUGGAUCCCCCGGCGCCCGGCGGCUCGAGCCCGGGUAAGUGUAUAUAGUCUGCAUGCCGCCGGGCGCCAUGCCUGCAGGUCGACUCUAGAAAACAUG”: the binding signal in [2] was 3.44 log2 enrichment (interaction score).

As for “GGCUAGAACUAGUGGAUCCCCCGGCGCCCGGCGGCUCGAGCCCGGGUAAGUGUCAAUAGUCUGCAUGCCGCCGGGCGCCAUGCCUGCAGGUCGACUCUAGAAAACAUG”, the binding signal in experiment [5] was 2.8 log2 enrichment (interaction score); in experiment [7] it was 5.07 log2 enrichment (interaction score).

Turning to “GGCUAGAACUAGUGGAUCCCCCGGCGCCCGGCGGCUCGAGCCCGGGUAAGUGUAAAUAGUCUGCAUGCCGCCGGGCGCCAUGCCUGCAGGUCGACUCUAGAAAACAUG”, the binding signal in [13] is 5.21 log2 enrichment (interaction score); in experiment [14], 3.62 log2 enrichment (interaction score); in experiment [15] it was 2.08 log2 enrichment (interaction score); in [6], 1.66 log2 enrichment (interaction score); in experiment [16] it was 3.18 log2 enrichment (interaction score); in experiment [7], 3.17 log2 enrichment (interaction score). Also, the binding signal in [1] is 4.02 log2 enrichment (interaction score).

Take “GGCUAGAACUAGUGGAUCCCCCGGCGCCCGGCGGCUCGAGCCCGGGUAAGCGUAAAUAGUCUGCAUGCCGCCGGGCGCCAUGCCUGCAGGUCGACUCUAGAAAACAUG”: the binding signal in experiment [13] was 4.69 log2 enrichment (interaction score).

Take “GGCUAGAACUAGUGGAUCCCCCGGCGCCCGGCGGCUCGAGCCCGGGUAAGUGUAAAUUGUCUGCAUGCCGCCGGGCGCCAUGCCUGCAGGUCGACUCUAGAAAACAUG”: the binding signal in experiment [9] was 3.86 log2 enrichment (interaction score); in experiment [17], 2.75 log2 enrichment (interaction score); in experiment [10] it was 4.56 log2 enrichment (interaction score); in experiment [18], 4.46 log2 enrichment (interaction score).

“GGCUAGAACUAGUGGAUCCCCCGGCGCCCGGCGGCUCGAGCCCGGGUAAGUUUAAAUAGUCUGCAUGCCGCCGGGCGCCAUGCCUGCAGGUCGACUCUAGAAAACAUG”: the binding signal in experiment [19] is 2.43 log2 enrichment (interaction score); in [20], 3.63 log2 enrichment (interaction score).

Consider “GGCUAGAACUAGUGGAUCCCCCGGCGCCCGGCGGCUCGAGCCCGGGUAAGUGUAAAUCGUCUGCAUGCCGCCGGGCGCCAUGCCUGCAGGUCGACUCUAGAAAACAUG”, for which the binding signal in experiment [9] was 2.83 log2 enrichment (interaction score); in [17] it was 1.49 log2 enrichment (interaction score); in experiment [10] it was 5.04 log2 enrichment (interaction score); in experiment [18], 4.68 log2 enrichment (interaction score).
